The values that follow come from PubChem BioAssay (NCATS).

“And” between values parts separate entries of the source, which are not always exact repeats. Identical values can stand only once. Records with an inconclusive call do not appear. The source made the active and inactive calls. Unless noted, calls come from the whole dose curve; as a rule, active = well fitted curve in the direction sought with a large enough effect; inconclusive = small, poorly fitted or top-dose-only effect, or another doubt; inactive = no such curve, though single readings can be large; an effect the other way counts as inactive or inconclusive.

Assay [1] can be described thus: Cell Viability - HepG2 (AID 433; calls by dose curve;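 note: potency is the fitted concentration of half-maximal effect; cells exposed to compound for 40 hours; potency for ATP loss meaning cytotoxicity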). As to conditions: qHTS. Summed up: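 HepG2 hepatocellular carcinoma cells (1500/well) were treated with compounds for 40 h at 37 °C in complete medium; intracellular ATP was read by CellTiter-Glo luminescence. Data were normalized to DMSO and 100 uM tamoxifen, and AC50 came from Hill fits.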
Assay [2] is described as follows: Cell Viability - Mesenchymal (AID 546).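 Note: cells exposed to compound for 40 hours before reading.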 The settings on record: mesenchymal cells viability, qHTS; activity change, negative = cytotoxicity: at 91.7 µM (top of the series). In short, it runs like this:
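In this qHTS cytotoxicity format, glomerulus-derived human mesenchymal kidney cells received compound for 40 hr, then luciferase-based ATP quantitation. Concentration-response data were fitted with the Hill equation.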

The nature of assay [3]: Cellular Toxicity (caspase-3) Jurkat (AID 655).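 Note: cells exposed to compound for 16 h at 37 °C before reading.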 As to conditions: Jurkat caspase-3 activation, luminescence; caspase-3 activation: at 92.2 µM (top of the series), DMSO = 0%, tamoxifen = 100%. Summed up:
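Jurkat cells (5000/well) in complete medium were treated with compounds for 16 hr at 37 °C, then Caspase-Glo 3/7 luminescence was read after 20 min at room temperature. Data normalized to DMSO (basal) and 100 uM tamoxifen (100%); AC50 from Hill fit.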

A short description of assay [4]: Cell Viability - LYMP1-002 - Assay at 16 hr (AID 948).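 For activity change, negative = cytotoxicity: 0% = DMSO alone and full effect = 92 µM tetraoctylammonium bromide.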 Note: potency is the fitted concentration of half-maximal effect. The settings on record: LYMP1-002 lymphoblastoid cell viability; series mostly up to 92.2 µM. In short, it runs like this:
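Human lymphoblastoid cells (LYMP1-002), 2500/well, were preincubated 5 hr at 37 C, then exposed to compounds for 16 hr at 37 C in complete medium. Cellular ATP was read by CellTiter-Glo luminescence after 30 min at room temperature; AC50 from Hill fits.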

The nature of assay [5]: Cell Viability - LYMP2-003 (AID 965).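 For activity change, negative = cytotoxicity: 0% = DMSO only and full effect = 92 µM tetraoctylammonium bromide.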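 Note: cells exposed to compounds for 24 h before reading; nearly all actives have a fitted effect of over 50% in size.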 Note: potency is the fitted concentration of half-maximal effect. As to conditions: LYMP2-003 lymphoblastoid cell viability; series mostly up to 92.2 µM. In short, it runs like this:
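Human lymphoblastoid cells (2500/well) were pre-incubated 5 hr at 37 C, then exposed to compounds over a concentration range for 24 hr at 37 C. Intracellular ATP was read by CellTiter-Glo luminescence; AC50 came from Hill-equation fits.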

The nature of assay [6]: Cell Viability - LYMP2-011 (AID 969). Note: nearly all actives have a fitted effect of over 60% in size. Note: potency is the fitted concentration of half-maximal effect. As to conditions: LYMP2-011 lymphoblastoid cells viability; series mostly up to 92.2 µM. Summed up: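 In this qHTS cytotoxicity format, compounds are tested across concentrations on human lymphoblastoid cells in complete medium for 24 hours at 37 C. Viability is taken as cellular ATP measured by luciferase luminescence.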
A short description of assay [7]: Cell Viability - LYMP2-013 (AID 970). Note: nearly all actives have a fitted effect of over 55% in size. Note: potency is the fitted concentration of half-maximal effect. As to conditions: LYMP2-013 lymphoblastoid cells viability; series mostly up to 92.2 µM. Summed up: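 Cytotoxicity is scored as a concentration-dependent drop in intracellular ATP in human lymphoblastoid cells after 24 hr compound exposure at 37 C. ATP is quantified by luciferase luminescence, and AC50 values come from Hill-equation modeling.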

The nature of assay [8]: Cell Viability - LYMP2-021 (AID 974). For activity change, negative = cytotoxicity: % is set by controls: 0 for no effect and ±100 for the full control effect.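 Note: compound exposure lasts 24 hours at 37 °C; nearly all actives have a fitted effect of over 55% in size.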 Note: potency is the fitted concentration of half-maximal effect. The settings on record: LYMP2-021 lymphoblastoid cells viability; series mostly up to 92.2 µM. In short, it runs like this: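 Loss of cellular ATP, measured with a luciferase-based CellTiter-Glo readout, serves as the toxicity signal in human lymphoblastoid cells treated for 24 hours at 37 C. Potency is reported as AC50 from a standard Hill model.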

Assay [9] in a line: Cell Viability - LYMP2-002 (AID 977).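 Note: compound exposure lasted 24 h at 37 °C.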 Note: potency is the fitted concentration of half-maximal effect. As to conditions: LYMP2-002 lymphoblastoid cell viability, qHTS; series mostly up to 92.2 µM. In short, it runs like this:
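In this qHTS viability screen, 2500 human lymphoblastoid cells per well receive compound for 24 hr at 37 C, and luciferase-based ATP luminescence gives the viability signal. Tetraoctylammonium bromide serves as positive control.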

Assay [10] in a line: Cell Viability - LYMP2-008 (AID 980). For activity change, negative = cytotoxicity: % is set by controls: 0 for no effect and ±100 for the full control effect. Note: nearly all actives have a fitted effect of over 60% in size. Note: potency is the fitted concentration of half-maximal effect. As to conditions: LYMP2-008 lymphoblastoid cell viability, qHTS; series mostly up to 92.2 µM. Summed up:
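Cells seeded at 2500/well and rested 5 hr at 37 C; compounds added over a concentration range and incubated 24 hr at 37 C; CellTiter-Glo added, 30 min at room temperature; luminescence read and AC50 fitted with Hill model.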

A short description of assay [11]: Cell Viability - LYMP2-012 (AID 982).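 For activity change, negative = cytotoxicity: 0% = DMSO only and full loss = 92 µM tetraoctylammonium bromide.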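 Note: cellular ATP by luciferase luminescence where a drop means cytotoxicity; cells exposed to compound for one day before reading; nearly all actives have a fitted effect of over 55% in size.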 Note: potency is the fitted concentration of half-maximal effect. As to conditions: LYMP2-012 lymphoblastoid cell viability qHTS; series mostly up to 92.2 µM.
Assay [12] in a line: Cell Viability - LYMP2-014 (AID 983).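 For activity change, negative = cytotoxicity: plate controls were DMSO only for no effect and 92 µM tetraoctylammonium bromide for full effect.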 Note: nearly all actives have a fitted effect of over 50% in size. Note: potency is the fitted concentration of half-maximal effect. The settings on record: LYMP2-014 lymphoblastoid cells, viability qHTS; series mostly up to 92.2 µM. Summed up:
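Cells are plated at 2500/well and left 5 hr at 37 C. Compounds are added across a concentration range and incubated 24 hr at 37 C in complete medium. CellTiter-Glo is added, and luminescence is read after 30 min at room temperature.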

Assay [13] in a line: Cell Viability - LYMP2-016 (AID 984). For activity change, negative = cytotoxicity: % is set by controls: 0 for no effect and ±100 for the full control effect. Note: nearly all actives have a fitted effect of over 55% in size. Note: potency is the fitted concentration of half-maximal effect. As to conditions: LYMP2-016 lymphoblastoid cell viability, qHTS; series mostly up to 92.2 µM. Summed up:
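Human lymphoblastoid cells (LYMP2-016), 2500/well in complete medium, preincubated 5 hr at 37 C, then compound-treated 24 hr at 37 C. Intracellular ATP read by CellTiter-Glo luminescence after 30 min at room temperature; AC50 from Hill-equation concentration-response fits.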

A short description of assay [14]: Cell Viability - LYMP2-020 (AID 986). Note: nearly all actives have a fitted effect of over 55% in size. Note: potency is the fitted concentration of half-maximal effect. As to conditions: series mostly up to 92.2 µM. Summed up: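 Seed 2500 cells per well and incubate 5 hr at 37 C. Add compounds at a concentration series and incubate 24 hr at 37 C. Add CellTiter-Glo, wait 30 min at RT, read luminescence, and fit a Hill curve for AC50.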
Assay [15] can be described thus: Cell Viability - LYMP2-024 (AID 988).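 For activity change, negative = cytotoxicity: plate controls were DMSO only for no effect and 92 µM tetraoctylammonium bromide for full effect.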 Note: nearly all actives have a fitted effect of over 60% in size. Note: potency is the fitted concentration of half-maximal effect. As to conditions: LYMP2-024 lymphoblastoid cell viability; series mostly up to 92.2 µM. In short, it runs like this:
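qHTS cytotoxicity, human lymphoblastoid line, complete medium; 24 h cpd treatment, 37 C; CellTiter-Glo ATP luminescence readout; tetraoctylammonium bromide positive control; AC50 via Hill fit.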

The nature of assay [16]: Cell Viability - LYMP2-026 (AID 989). Note: nearly all actives have a fitted effect of over 50% in size. Note: potency is the fitted concentration of half-maximal effect. As to conditions: LYMP2-026 lymphoblastoid cell viability, qHTS; series mostly up to 92.2 µM. Summed up: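 Cells are seeded at 2500 per well and held 5 hr at 37 C. Compounds are added in concentration series for 24 hr, then CellTiter-Glo reagent is applied and luminescence read.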
Assay [17] can be described thus: Cell Viability - LYMP1-002 - Assay at 40 hr (AID 994). Note: nearly all actives have a fitted effect of over 60% in size. Note: potency is the fitted concentration of half-maximal effect. The settings on record: LYMP1-002 lymphoblastoid cell viability; series mostly up to 92.2 µM. In short, it runs like this:
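Cells are plated at 2500 per well and rested 5 hr at 37 C. Compounds are added and incubated 40 hr at 37 C. CellTiter-Glo reagent is added for 30 min at room temperature before luminescence is read.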

The nature of assay [18]: qHTS assay for small molecule antagonists of retinoid X receptor alpha signaling (AID 588546; active = well fitted inhibition curve with a large enough effect in the signal ratio, with a control signal flat, not every such curve was filed as active; the % refers to the signal ratio;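 note: cells stimulated with 9-cis-retinoic acid as agonist; % is set by controls: 0 for no effect and ±100 for the full control effect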). The settings on record: HEK293T RXRa-UAS-bla, beta-lactamase ratio, antagonist mode; measured here: W530 green channel, cytotoxicity proxy. Summed up: (§1)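 Beta-lactamase reporter inhibition, read as CCF4 fluorescence ratio (ex 405, em 460/530 nm) after 2 h at RT. HEK293T UAS-bla cells, 2500/well, were stimulated with 9-cis-RA at 500 or 100 nM final alongside test compound for 18 h at 37 C.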

Assay [19] deals with Retinoic acid receptor RXR-alpha (Homo sapiens) (UniProt P19793). Described as above. The settings on record: HEK293T RXRa-UAS-bla, beta-lactamase ratio, antagonist mode. In short, it runs like this: as §1
Retinoic acid receptor RXR-alpha (Homo sapiens), sequence (P19793 whole entry, looked up): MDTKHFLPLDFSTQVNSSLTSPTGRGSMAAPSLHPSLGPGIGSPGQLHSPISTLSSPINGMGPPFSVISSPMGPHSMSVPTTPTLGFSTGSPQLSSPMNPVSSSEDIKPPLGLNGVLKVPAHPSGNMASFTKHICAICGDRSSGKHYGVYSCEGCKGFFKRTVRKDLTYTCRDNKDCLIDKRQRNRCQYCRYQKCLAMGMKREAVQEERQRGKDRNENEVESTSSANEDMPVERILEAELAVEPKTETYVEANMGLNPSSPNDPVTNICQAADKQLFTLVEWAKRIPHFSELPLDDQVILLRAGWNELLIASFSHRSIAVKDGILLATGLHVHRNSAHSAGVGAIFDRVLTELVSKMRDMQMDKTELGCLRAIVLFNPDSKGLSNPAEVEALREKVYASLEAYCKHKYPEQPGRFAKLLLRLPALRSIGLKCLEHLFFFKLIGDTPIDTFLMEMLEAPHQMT
Assay [20] can be described thus: qHTS assay for environmental chemicals that activate the Aryl hydrocarbon Receptor (AhR) signaling pathway (AID 651777). For activation: % of control where 0% means no effect. Note: nearly all actives have a fitted effect of over 15% in size. Note: potency is the fitted concentration of half-maximal effect. The settings on record: 1A2-DRE human hepatoma cells, luciferase, 24 h; activation: stronger effect = higher value. In short, it runs like this:
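Induction of CYP1A2 transcription through AhR is detected by luciferase in 1A2-DRE hepatoma cells. Compounds or DMSO act for 24 hr at 37 C before a 30 min One-Glo step at room temperature.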

Consider `COc1ccc(C)cc1N`, for which the Potency in [1] was > 92 µM (inactive). Further, the Potency entry in assay [2], in [3], in assay [4], in [5], in assay [6] and in assay [7] was “inactive” in each case. Also, the Potency result in assay [8], in assay [9], in [10], in assay [11], in assay [12] and in [13] was “inactive” throughout. Also, the Potency entry in assay [14], in assay [15], in [16] and in [17] was “inactive” each time. Besides, the max response in [18] is -0.963%; in assay [19], 10.5% (inactive). Besides, the activation in assay [20] was 3.33% (inactive).
Take `Cc1ccc(O)c(N)c1`: the Potency is > 92 µM (inactive) in [1]; 79.4 µM (active) in assay [5]; 79.4 µM (active) in assay [7]; 50.1 µM (active) in assay [14]; 39.8 µM (active) in assay [15]; 50.1 µM (active) in [20]. Besides, the Potency result in [2], in assay [3], in assay [4], in [9] and in assay [16] was “inactive” throughout. Besides, the max response in [18] was -2.88%; in assay [19] it was 11.9% (inactive).
As for `CCOc1ccc2nc(N)sc2c1`, the Potency in [1] is > 92 µM (inactive); in [20], 10 µM (active). Also, the Potency result in assay [2], in assay [3], in [4], in assay [5], in assay [6] and in assay [7] was “inactive” in each case. In addition, the Potency entry in [8], in assay [9], in assay [10], in assay [11], in assay [12] and in [13] was “inactive” throughout. Further, the Potency result in assay [14], in [15], in assay [16] and in assay [17] was “inactive” throughout. Also, the max response is -8.45% in assay [18] and -7.66% (inactive) in assay [19].
Take `O=C1OC(=O)c2ccccc21`: the Potency in assay [1] was > 92 µM (inactive). Besides, the Potency entry in assay [2], in [4], in assay [5], in [6], in [7] and in assay [8] was “inactive” in each case. Moreover, the Potency result in assay [9], in assay [10], in assay [11], in assay [12], in [13] and in [14] was “inactive” in each case. The Potency result in assay [15], in [16] and in assay [17] was “inactive” in each case. The max response in assay [18] was 4.94%; in [19] it was 20.4% (inactive).
`Oc1c(Cl)cc(Cl)c(Cl)c1Cl`: in assay [1], the Potency was > 92 µM (inactive). The Potency result in assay [2], in assay [4], in assay [5], in assay [6], in [7] and in assay [8] was “inactive” throughout. The Potency entry in assay [9], in assay [10], in [11], in assay [12], in assay [13] and in [14] was “inactive” in each case. Also, the Potency result in assay [15], in assay [16] and in assay [17] was “inactive” each time. Moreover, the caspase-3 activation in assay [3] is 91.2% (active). Besides, the max response is -1.63% and -16.2% in [18]; 4.04% (inactive) and 5.02% (inactive) in [19]. In addition, in assay [20], the activation was -0.427% (inactive).
For the compound `C[C@@H]1CC2(OC(O)[C@]3(C)O[C@H]23)O[C@H]2C[C@@]3(C)[C@@H]4CC[C@H]5C(C)(C)C(O[C@@H]6OC[C@@H](O)[C@H](O)[C@H]6O)CC[C@@]56C[C@@]46CC[C@]3(C)[C@@H]12` (stereo partly drawn), the Potency entry in assay [5], in [6], in assay [7], in [8] and in assay [9] was “inactive” throughout. The Potency in assay [11] is 50.1 µM (active); in [15] it was 39.8 µM (active). For the same compound, the activation in assay [20] is 0.629% (inactive).
On to `C=CC(=O)OCCCCCCOC(=O)C=C`, for which the Potency is > 92 µM (inactive) in [1]; 39.8 µM (active) in assay [4]; 39.8 µM (active) in assay [5]; 39.8 µM (active) in [6]; 39.8 µM (active) in [7]; 39.8 µM (active) in [8]. Further, the Potency in assay [9] is 50.1 µM (active); in [10] it was 50.1 µM (active); in [11], 39.8 µM (active); in assay [12], 50.1 µM (active); in assay [13], 39.8 µM (active); in assay [14], 39.8 µM (active). Moreover, the Potency in assay [15] was 31.6 µM (active); in assay [16] it was 39.8 µM (active); in assay [17], 39.8 µM (active). Further, in assay [3], the Potency result was “inactive”. The max response is 3.39% and -7.34% in assay [18]; -43.4% (inactive) and 3.26% (inactive) in assay [19]. The activation in assay [20] is -0.448% (inactive) and 0.963% (inactive).
